Reference: PubChem BioAssay (NCI)
Compounds without any hit were thinned out: in the full panel of roughly 79,000, 15% have a hit. Calls of active or inactive are those of the source. No stated cut-off is given here; in the data, active means growth inhibition above about 70%; inactive means the rest.

Assays:
[1] = NCI Yeast Anticancer Drug Screen. Data for the rad52 strain (AID 147);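 further: 0% = growth of vehicle-treated control cultures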; settings: S. cerevisiae rad52 mutant growth inhibition, active compounds read high
Procedure, shortened: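 Growth of repair-deficient yeast cells was compared between compound-treated and vehicle-treated cultures to give percent inhibition.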

[2] = NCI Yeast Anticancer Drug Screen. Data for the wt1 strain (AID 149);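 further: 0% = growth of vehicle-treated wt1 cultures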; settings: S. cerevisiae wt1 strain (SPY 50644) growth inhibition, active compounds read high
Procedure, shortened: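 Measured: growth of wt1 yeast under compound versus vehicle treatment, reported as inhibition.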

[3] = NCI Yeast Anticancer Drug Screen. Data for the rad50EPP+ strain (AID 151);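 further: 0% = growth of vehicle-treated control cultures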; settings: S. cerevisiae rad50 mutant strain, active compounds read high
Procedure, shortened: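 Measured: growth inhibition of rad50EPP+ yeast. Reference: vehicle-treated controls. Screen uses strains with defined genetic alterations in DNA damage repair or cell cycle control.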

[4] = NCI Yeast Anticancer Drug Screen. Data for the mgt1 strain (AID 153); settings: S. cerevisiae mgt1 mutant growth inhibition, active compounds read high
Procedure, shortened: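 Compounds were applied to mgt1 mutant yeast, and growth was then compared against vehicle-treated control cultures to give percent inhibition.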

[5] = NCI Yeast Anticancer Drug Screen. Data for the rad50 strain (AID 155);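 further: 0% = growth of vehicle-only cultures of the same strain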; settings: S. cerevisiae rad50 strain growth inhibition, active compounds read high
Procedure, shortened: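 Growth of the mutant yeast was measured after compound exposure and referenced to vehicle-treated cultures.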

[6] = NCI Yeast Anticancer Drug Screen. Data for the mec2-1 strain (AID 157); settings: S. cerevisiae mec2-1 strain, active compounds read high
Procedure, shortened: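 Compounds were applied to mec2-1 yeast cells. Their growth was then compared with that of vehicle-treated cultures to give growth inhibition.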

[7] = NCI Yeast Anticancer Drug Screen. Data for the rad14 strain (AID 159);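 further: 0% = growth of vehicle-treated control cultures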; settings: S. cerevisiae rad14 strain growth inhibition, active compounds read high
Procedure, shortened: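 Here, inhibition of yeast growth was measured after compound exposure, using a strain with a genetic defect in DNA damage repair and vehicle-treated cultures as the reference.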

[8] = NCI Yeast Anticancer Drug Screen. Data for the sgs1 mgt1 strain (AID 161);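 further: 0% = growth of cultures given vehicle only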; settings: S. cerevisiae sgs1 mgt1 strain, active compounds read high
Procedure, shortened: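 Yeast cells carrying a defined DNA-repair defect were exposed to test compounds. Growth inhibition was measured relative to vehicle-treated controls.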

[9] = NCI Yeast Anticancer Drug Screen. Data for the CLN2oe strain (AID 163);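 further: 0% = growth of vehicle-only control cultures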; settings: S. cerevisiae CLN2oe strain, active compounds read high
Procedure, shortened: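 Cells of an engineered yeast line with disturbed cell-cycle regulation are treated with compound. Inhibition of growth is then calculated relative to the vehicle-treated reference.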

[10] = NCI Yeast Anticancer Drug Screen. Data for the cln2 rad14 strain (AID 165);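 further: 0% = growth equal to vehicle treated cultures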; settings: S. cerevisiae cln2 rad14 strain, active compounds read high
Procedure, shortened: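 Strain: cln2 rad14 yeast, altered in cell cycle control and DNA damage repair. Read-out: growth inhibition vs vehicle.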

[11] = NCI Yeast Anticancer Drug Screen. Data for the bub3 strain (AID 167); settings: S. cerevisiae bub3 mutant strain, active compounds read high
Procedure, shortened: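 Whole-cell yeast assay. The mutant strain was incubated with compounds, and growth inhibition was determined by comparison with vehicle-treated cells.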

[12] = NCI Yeast Anticancer Drug Screen. Data for the wt2 strain (AID 169);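 further: 0% = growth of vehicle-treated yeast cultures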; settings: S. cerevisiae wt2 strain growth inhibition, active compounds read high
Procedure, shortened: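 Growth of compound-treated yeast is measured and expressed as inhibition relative to vehicle-only controls.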

[13] = NCI Yeast Anticancer Drug Screen. Data for the mlh1 strain (AID 171);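 further: 0% = growth of vehicle-treated control cultures of the same strain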; settings: S. cerevisiae mlh1 strain growth inhibition, active compounds read high
Procedure, shortened: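 Test agents were incubated with yeast bearing a defined DNA damage repair or cell cycle control alteration; values are growth inhibition normalised to vehicle-treated cultures.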

[14] = NCI Yeast Anticancer Drug Screen. Data for the sgs1 strain (AID 173);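 further: 0% = growth of vehicle-only control cultures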; settings: S. cerevisiae sgs1 mutant, active compounds read high
Procedure, shortened: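 Strain with an altered DNA repair or cell cycle pathway exposed to compound. Growth then measured. Value = inhibition versus vehicle control.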

[15] = NCI Yeast Anticancer Drug Screen. Data for the mlh1 rad18 strain (AID 175); settings: S. cerevisiae mlh1 rad18 strain growth inhibition, active compounds read high
Procedure, shortened: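 A repair-deficient yeast strain is exposed to test compound, and growth is scored relative to vehicle-treated controls.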

[16] = NCI Yeast Anticancer Drug Screen. Data for the rad18 strain (AID 177); settings: S. cerevisiae rad18 mutant growth inhibition, active compounds read high
Procedure, shortened: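 DNA-repair-defective yeast; compound treatment; growth inhibition scored against vehicle.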

[17] = at 5.0 µM (retest, dose inferred, filed as 0.5)
[18] = at 50.0 µM (retest, dose inferred, filed as 5.0)

Measured: growth inhibition

O=S(=O)(NNc1ccccc1)c1ccccc1
active: [1]; at 100.0 µM 97% | [3]; at 33.0 µM 71% | [3]; at 100.0 µM 94% | [4]; at 100.0 µM 82% | [5]; at 50.0 µM 73.5% | [5]; at 100.0 µM 95% | [6]; at 100.0 µM 92% | [9]; at 100.0 µM 85% | [11]; at 100.0 µM 93% | [13]; at 100.0 µM 74% | [14]; at 100.0 µM 90% | [16]; at 100.0 µM 91%
inactive: [1]; at 1.2 µM -1% | [1]; at 3.7 µM 4% | [1]; at 11.0 µM 15% | [1]; at 33.0 µM 62% | [2]; at 1.2 µM -1% | [2]; at 3.7 µM -1% | [2]; at 11.0 µM 4% | [2]; at 33.0 µM 11% | [2]; at 100.0 µM 45% | [3]; at 1.2 µM -1% | [3]; at 3.7 µM 1% | [3]; at 11.0 µM 14% | [4]; at 1.2 µM -3% | [4]; at 3.7 µM -1% | [4]; at 11.0 µM 8% | [4]; at 33.0 µM 14% | [5]; at 1.2 µM 4% | [5]; at 3.7 µM 18% | [5]; [17] -20% | [5]; at 11.0 µM 27% | [5]; at 33.0 µM 60% | [5]; [18] 16% | [6]; at 1.2 µM -6% | [6]; at 3.7 µM -5% | [6]; [17] -12% | [6]; at 11.0 µM -3% | [6]; at 33.0 µM 26% | [6]; [18] 15% | [6]; at 50.0 µM 19.1% | [7]; at 1.2 µM -2% | [7]; at 3.7 µM 3% | [7]; at 11.0 µM 8% | [7]; at 33.0 µM 18% | [7]; at 100.0 µM 44% | [8]; [17] 0% | [8]; [18] 9% | [8]; at 50.0 µM 36.6% | [9]; at 1.2 µM 0% | [9]; at 3.7 µM -1% | [9]; at 11.0 µM 5% | [9]; at 33.0 µM 34% | [10]; [17] -44% | [10]; [18] -3% | [10]; at 50.0 µM 16.1% | [11]; at 1.2 µM -4% | [11]; at 3.7 µM -7% | [11]; [17] -4% | [11]; at 11.0 µM 1% | [11]; at 33.0 µM 45% | [11]; [18] 23% | [11]; at 50.0 µM 11.7% | [12]; at 1.2 µM -2% | [12]; at 3.7 µM -1% | [12]; at 11.0 µM 2% | [12]; at 33.0 µM 16% | [12]; at 100.0 µM 67% | [13]; at 1.2 µM -5% | [13]; at 3.7 µM -3% | [13]; at 11.0 µM -2% | [13]; at 33.0 µM 14% | [14]; at 1.2 µM -1% | [14]; at 3.7 µM -1% | [14]; at 11.0 µM 6% | [14]; at 33.0 µM 34% | [15]; [17] -25% | [15]; [18] 51% | [15]; at 50.0 µM 54.5% | [16]; at 1.2 µM -1% | [16]; at 3.7 µM 3% | [16]; at 11.0 µM 22% | [16]; at 33.0 µM 47%
